Source: PubChem BioAssay (NCATS)
Values joined by “and” are separate entries in the source; they are usually repeats but may differ in a detail not shown here. Identical values can stand only once. Inconclusive results are not listed. Values without a mark were called inactive. Active and inactive are the calls of the source. Calls come from the whole dose curve; as a rule, active = well fitted curve in the direction sought with a large enough effect; inconclusive = small, poorly fitted or top-dose-only effect, or another doubt; inactive = no such curve, though single readings can be large or run the other way.

Assay: qHTS Assay for Identifying Gametocytocidal Compounds (AID 743244);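 for max response: actives lower the fluorescent signal which means gametocytes are killed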
Settings: P. falciparum 3D7 stage III-V gametocytes, alamarBlue, 72 h; max response: active compounds read low
Description: Malaria cases and deaths have dropped 50% in 29 countries since 2000 due to the combined effects of long-lasting insecticidal bednets, indoor residual spraying, and artemisinin-based combination therapies (ACTs). This success has raised hopes for malaria eradication and consequently stimulated interest in developing new reagents that block gametocyte transmission such as novel and safe gametocytocidal drugs. However, previous drug development efforts have focused primarily on the asexual parasites that cause symptoms, but not malaria transmission. Consequently, patients can remain infectious for weeks after the clearance of asexual parasites and clinical symptoms. To be transmitted from person to person via a mosquito, the parasites must switch from asexual to sexual development and produce male and female gametocytes. Malaria gametocytes consist of five stages (I, II, III, IV and V). The late stage gametocytes (III, IV and V) are difficult to be cultured in vitro and the long lifespan of mature gametocytes allows them being transmitted from host to mosquitoes unless they are completely eliminated by gametocytocidal agents. To identify gametocytocidal compounds which are capable of killing late stage P. falciparum gametocytes, a high throughput gametocyte viability assay was employed. This assay uses oxidoreduction indicator, alamarBlue, as a general measure of metabolic activity of gametocytes. Within live cells, the nonfluorescent resazurin is reduced to resorufin, a bright red fluorescence dye. Fluorescence decreases upon treatment of gametocytocidal compounds. P. falciparum gametocyte (3D7 strain) was used in this study.
The 1536-well gametocycidal viability assay was based on the previous method of Tanaka et al. Stage III-V gametocytes were tested against three compound libraries, including 4265 compounds from NCGC pharmaceutical collection, 400 from Malaria Box library, and 550 from an internal collection of kinase inhibitors. Briefly, 2.5 ul/well incomplete medium was dispensed into each well of 1,536-well plates using the Multidrop Combi followed by 23 nl compound transferring using the NX-TR Pintool (WAKO Scientific Solutions, San Diego, CA). Then, 2.5 ul/well of gametocytes was dispensed with a seeding density of 20,000 cells/well using the Multidrop Combi. The assay plates were incubated for 72 h at 37C with 5% CO2. After addition of 5 ul/well of 2X AlamarBlue dye (Life Technologies, cat. no. DAL1100), the plates were incubated for 24 h at 37C with 5% CO2 and then were read in a fluorescence detection mode (Ex = 525 nm, Em = 598 nm) on a ViewLux plate reader (PerkinElmer).
% is set by controls: 0 for no effect and ±100 for the full control effect; potency is the fitted concentration of half-maximal effect.

In order of rising max response:
1. O=C(O)C1(C(=O)O)CCC1.[NH2-].[NH2-].[Pt+2]  -10.4%
2. C[C@@H](O)[C@H]1C(=O)N2C(C(=O)O)=C([C@H]3CCCO3)S[C@H]12  -9.42%
3. CC(=O)NC(=O)c1ccccc1O  -9.03%
4. CC(=O)O[C@]1(C(C)=O)CC[C@H]2[C@@H]3C=C(Cl)C4=CC(=O)CC[C@]4(C)[C@H]3CC[C@@]21C  -7.79%
5. CCCCCCCCCCC[C@@H](C[C@@H]1OC(=O)[C@H]1CCCCCC)OC(=O)[C@H](CC(C)C)NC=O  -7.75%
6. CCc1oc2ccccc2c1C(=O)c1cc(Br)c(O)c(Br)c1  -6.8%
7. C/C=C/C=N/NC(=O)c1ccncc1  -5.06%
8. CC1(C)OC[C@@H]2O[C@@]3(C(=O)O)OC(C)(C)O[C@H]3[C@@H]2O1  -4.16%
9. Nc1nc(N)c(-c2ccccc2)s1  -3.45%
10. CCCCCCCCCCCCCC(=O)OC(C)C  -3.41%
11. NS(=O)(=O)Cc1noc2ccccc12  -3.32%
12. OC(C#CCN1CCCC1)(c1ccccc1)c1ccccc1  -3.1%
13. O=C(O)C(Cc1cc(I)c(O)c(I)c1)c1ccccc1 (stereo not given)  -2.86%
14. CC(=O)Nc1ccc(OCC(O)CNC(C)C)cc1 (stereo not given)  -2.82%
15. NS(=O)(=O)c1ccc(Cl)c(S(N)(=O)=O)c1  -1.41%
16. CN1CCN(C2=Nc3ccccc3Sc3ccc(Cl)cc32)CC1  -0.118%
17. CN(C)CCOC(=O)C(c1ccccc1)C1(O)CCCC1 (stereo not given)  1.53%
18. CC1(COc2ccc(CC3SC(=O)NC3=O)cc2)CCCCC1 (stereo not given)  2.09%
19. CC(C)=CCOc1ccc(/C=C/C(=O)c2ccc(OCC=C(C)C)cc2OCC(=O)O)cc1  2.6%
20. CCC(Cc1c(I)cc(I)c(N)c1I)C(=O)O (stereo not given)  3.24%
21. O=C(Nc1ccc([N+](=O)[O-])cc1)Nc1ccc([N+](=O)[O-])cc1  3.29%
22. CC[C@]12CCCN3CCc4c(n(c5ccccc45)C(=O)C1)[C@@H]32  3.35%
23. CCNC(=O)/C=C/c1cccc(Br)c1  3.79%
24. Cc1ccc(S(=O)(=O)NC(=O)NC2CCCC2)cc1  3.98%
25. N=C(N)N1CCc2ccccc2C1  4.79%
26. CC(O)Cn1cnc2c1c(=O)n(C)c(=O)n2C (stereo not given)  5.34%
27. CCC1NC(=O)c2cc(S(N)(=O)=O)c(Cl)cc2N1 (stereo not given)  5.58%
28. CCOc1ccccc1OCCN[C@H](C)Cc1ccc(OC)c(S(N)(=O)=O)c1  5.89%
29. C#C[C@]1(O)CC[C@H]2[C@@H]3CCC4=CC(=O)CC[C@@H]4[C@H]3CC[C@@]21CC  6.28%
30. Nc1ccc(C(=O)NCC(=O)O)cc1  6.7%
31. CCNC(=O)NCc1cccc(Cl)c1  8.55%
32. COc1cc(C(=O)N2CCCCCCC2)cc(OC)c1OC  12.8%
33. C=CCN1CCc2nc(N)sc2CC1  14.4%
34. COc1ccc2c(c1)c1c3n2CCN(C)C3=NCC1  18.4%
35. CCCCCCCCCCCCCCCCO  19.3%

For `CO[C@H]1C=CO[C@@]2(C)Oc3c(C)c(O)c4c(O)c(c(/C=N/N5CCN(C)CC5)c(O)c4c3C2=O)NC(=O)/C(C)=C\C=C[C@H](C)[C@H](O)[C@@H](C)[C@@H](O)[C@@H](C)[C@H](OC(C)=O)[C@@H]1C`, the Potency was 15.8 µM (active).
With `CCN(CC)CCOc1ccc2c(c1)C(=O)c1cc(OCCN(CC)CC)ccc1-2` the Potency was 12.6 µM (active).
For `O=C1C(CCS(=O)c2ccccc2)C(=O)N(c2ccccc2)N1c1ccccc1` (stereo not given), the Potency was 0.0089 µM (active).
With `O=C(N/N=C/c1ccc([N+](=O)[O-])o1)c1ccc(O)cc1` the Potency was 1.12 µM (active).

In the case of `CCOC(=O)[C@H](CCc1ccccc1)N[C@@H](C)C(=O)N1[C@H](C(=O)O)C[C@H]2CCCC[C@@H]21`, the max response is reported as -0.763% and -2.8% and 30%.
